# Compound activity deposited in PubChem by several laboratories.
# PfHsp40 yeast: rescue of yeast from PfHsp40 toxicity, primary screen, S. cerevisiae, ATP luminescence | S. cerevisiae expressing PfHsp40, growth rescue | growth rescue, % at 12.5 µM | 340,000 compounds, 0.68% hits; in the data active means growth rescue above about 28%, passing the limit was not always enough; inconclusive means no clear call, values can overlap the other calls;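 further: yeast W303a lacking pdr1 and pdr3 grown in galactose medium; growth measured after three days at 30 °C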
# Mtb hypoxia rep: PubChem AID 1159583. fluorescence inhibition, % (no concentration beside the values). M. tuberculosis hypoxia-regulated fluorescent reporter, fluorescence. 300,000 compounds, 0.1% hits; in the data active means fluorescence inhibition mostly above about 23%, no sharp cut-off; inactive means mostly below about 17%
# Sa RN4220 lethal: growth inhibition of S. aureus RN4220, primary screen, OD600. 330,000 compounds, 0.33% hits. AID 1259311, 2017. inhibition, % (concentration not given with the values). 16 h; in the data active means inhibition above about 85%;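 further: plate controls were untreated cells for no effect and reference antibiotic for full effect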
# VHR inh abs: VHR1 phosphatase inhibitors, primary screen, biochemical, absorbance, uHTS; Dual specificity protein phosphatase 3 (Homo sapiens), P51452; recombinant VHR phosphatase, pNPP absorbance; inhibition, % at 13.3 µM; 290,000 compounds, 0.52% hits; in the data active means inhibition above about 50%
# Target sequence (P51452 whole entry, looked up): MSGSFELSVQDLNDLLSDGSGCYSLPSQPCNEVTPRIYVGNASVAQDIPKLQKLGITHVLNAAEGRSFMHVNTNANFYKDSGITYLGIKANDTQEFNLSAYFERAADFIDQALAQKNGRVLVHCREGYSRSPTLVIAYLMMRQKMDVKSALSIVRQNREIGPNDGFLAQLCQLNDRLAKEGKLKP
# PriA SSB inh: inhibitors of Klebsiella pneumoniae PriA binding to SSB C-terminal tail, primary screen, biochemical, AlphaScreen; 430,000 compounds, 0.6% hits; PriA–SSB C-terminal tail interaction (Klebsiella pneumoniae); AlphaScreen SSBct-PriA binding, biotinylated peptide; inhibition, % at 33 µM; in the data active means inhibition mostly above about 37%, no sharp cut-off; inactive means mostly below about 20%;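 further: plate controls were negative control peptide for no effect and reference peptide for full effect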
# Sa ugtP lethal: growth inhibition of ugtP-null S. aureus, primary screen, RN4220 ugtP deletion, OD600 | 16 h | growth inhibition, % (no concentration beside the values) | 330,000 compounds, 0.54% hits; in the data active means growth inhibition above about 68%;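 further: plate controls were untreated wells for no effect and antibiotic for full effect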
# The depositor's hits bear a star; u = inconclusive; x = no result shown. Shown are actives, neighbours in structure and some others; about 1.8% of the full set was active somewhere.
SMILES,PfHsp40 yeast,Mtb hypoxia rep,Sa RN4220 lethal,VHR inh abs,PriA SSB inh,Sa ugtP lethal
O=C(O)c1cccc(N/N=C/c2cc(Br)cc(Br)c2O)c1,-1,x,x,-2,x,x
Cc1ccc2nc(NN=Cc3ccc([N+](=O)[O-])o3)nc(-c3ccccc3)c2c1,x,x,99*,x,-8,100*
C=CC[n+]1c(C)csc1Nc1cccc(Br)c1,1,3,19,5,61*,6
COc1ccccc1OCCNC(=O)c1ccc(Br)cc1,168*,6,5,x,3,6
O=c1c2c(-c3ccc([N+](=O)[O-])cc3)csc2nc2n1CCC2,-1,36*,5,-9,-14,-4
Cc1nc(C)c(C(=O)N(c2ccc(F)cc2)C(C(=O)NCC2CCCO2)c2ccccc2)s1 (configuration not stated),-1,8,6,1,-10,-1
CNC(=O)CSc1nc(-c2ccccc2)c(-c2ccccc2)o1,6,17,0,14,-3,4
Nc1ncnc2c1ncn2[C@@H]1O[C@H](CNC(=O)[C@@H](N)C2CCCCC2)[C@@H](O)[C@H]1O,73*,-15,1,x,-8,2
CC1CC(C)CC(C)C(O)C(C#N)=CC=CCC(C2CCCC2C(=O)O)OC(=O)CC(O)C(C)C1 (configuration not stated),401*,x,x,x,-6,x
O=C(/C=C/c1ccc([N+](=O)[O-])cc1)c1ccccc(=O)c1O,0,x,x,x,-4,x
O=C1c2ccccc2C(=O)c2c1oc(C(F)(F)F)c2C(=O)c1ccccc1,u,x,94*,7,-1,79*
COc1ccccc1C1CCN(C(=O)c2ccc(Cl)cc2)CC1,199*,13,10,5,-2,3
COc1ccccc1Nc1c([N+](=O)[O-])cc(C)cc1[N+](=O)[O-],0,10,5,8,30,14
COc1ccccc1NC(=O)c1ccc(N)cc1,2,7,5,19,-3,0
COc1cccc(CSc2nc(CC(=O)NCCC3=CCCCC3)cc(=O)[nH]2)c1,x,x,x,x,-12,x
O=c1oc2ccccc2c(NC2CCCCC2)c1NS(=O)(=O)c1ccc(F)cc1,0,6,1,23,7,-12
O=C(COc1ccccc1F)NCC[C@H](O)C1CCOCC1,x,x,x,x,-10,x
COc1ccc(C(NC(=O)c2ccco2)c2ccc(OC)c(OC)c2)cc1OC,0,-2,4,-8,8,4
S=C(NCCCn1ccnc1)Nc1cccc(Cl)c1,35*,9,0,11,4,3
CCCc1ccc2oc(C(=O)NCCc3nc(C(=O)OCC)cs3)c(C)c2c1,40*,3,-3,25,-10,-2
CC(C)CC(NC(=O)CCCNC(=O)CCC(=O)OC1O[C@H]2OC3(C)CC[C@H]4[C@H](C)CCC(C1C)C24OO3)C(=O)O (some centres not stated),196*,x,x,2,-7,x
COc1ccc(OC)c(NC(=O)C2CC(=O)N(c3ccccc3)C2)c1 (configuration not stated),1,6,3,-2,-5,12
O=C(CCS(=O)(=O)c1ccc(F)cc1)Nc1nc(-c2ccc(Cl)cc2Cl)cs1,x,x,x,x,2,x
O=[N+]([O-])c1ccc(CP(=O)(c2ccccc2)c2ccccc2)cc1,1,9,-1,56*,-3,8
CCOc1ccc(-n2nnc3c(=O)n(Cc4nc(-c5cccc(Cl)c5)no4)cnc32)cc1,x,x,x,x,-8,x
SMILES,PfHsp40 yeast,Mtb hypoxia rep,Sa RN4220 lethal,VHR inh abs,PriA SSB inh,Sa ugtP lethal
CN1/C(=C\C(=O)Nc2ccc(F)cc2)C(C)(C)c2ccccc21,1,3,11,-4,-5,-13
O=C(Nc1nc(-c2ccc(Cl)cc2)cs1)C1CCN(S(=O)(=O)c2ccc(Cl)cc2)CC1,x,x,x,x,-5,x
COc1cccc(C(=O)Nc2sc(C(C)C)cc2C(N)=O)c1OC,604*,-14,2,7,-25,7
CCn1cc(S(=O)(=O)N2CCS[C@H]2c2ccc(OC)c(Br)c2)nc1C,x,x,x,x,2,x
CC(CCC(C)C(C)(C)C)[C@@H]1CC[C@H]2C3C[C@H](OS(O)(=S)=S)[C@H]4C[C@H](OS(O)(=S)=S)[C@@H](OS(O)(=S)=S)C[C@]4(C)[C@H]3CC[C@]12C (some centres not stated) (tested in a mixture with another compound),104*,x,x,x,x,x
CCCCN(CC)S(=O)(=O)c1ccc(C(=O)Nc2nnc(CSC)o2)cc1,0,5,47,28,12,17
CCOC(=O)CN1C(=O)C2(OCCCO2)c2cc(Br)ccc21,-1,8,6,59*,-7,12
CC(C)C(=O)c1cc2c(cc1NC(=O)c1cccs1)OCCO2,4,15,-1,53*,-21,0
CCCN1CCCc2ccc(N)cc21,x,x,x,x,130*,x
COc1ccc(C(=O)NN=C(C)c2ccccn2)cc1OC,x,x,x,x,83*,x
O=C(NNc1ccc([N+](=O)[O-])cc1)c1ccccc1Cl,-1,11,2,12,-5,7
Fc1ccc(N=C2NN=C(c3cc(F)ccc3F)CS2)cc1,-1,5,22,-12,50*,-13
CC(C)(C)C1=Nn2c(nnc2-c2ccccn2)SC1,0,5,1,11,90*,-2
COc1ccc(NC(C)C(=O)NN=Cc2ccc([N+](=O)[O-])s2)cc1 (configuration not stated),x,43*,17,x,26,22
CCCN1CCCc2cc(CCNS(=O)(=O)c3ccc(OC)c(OC)c3)ccc21,x,x,x,x,67*,x
Cc1[nH]c(C)c(S(=O)(=O)N2CCCCC2C)c1C(=O)N1CCCC1 (configuration not stated),-1,5,4,56*,-3,15
Cc1ccc(S(=O)(=O)N2CCOCC2)cc1NC(=O)C(c1ccc(Cl)cc1)C(C)C (configuration not stated),x,3,89*,x,-3,91*
CC(C)C(=O)Nc1cnc(N2CCOCC2)nc1N(C)C,x,x,x,x,-6,x
CCCN1CCCc2cc(CCNS(=O)(=O)c3ccc(F)c(C)c3)ccc21,x,x,x,x,59*,x
O=C(/C=C/c1ccc2c(c1)OCO2)N1CCOCC1,-1,x,1,34,-2,5
Cc1ccccc1NC(=O)COC(=O)c1cc(S(=O)(=O)N2CCOCC2)ccc1C,2,32*,3,x,3,-1
COc1n[nH]c(C(=O)Nc2cc(Cl)ccc2Cl)c1[N+](=O)[O-],0,7,90*,18,5,88*
Cc1noc(C)c1S(=O)(=O)N1CC(Oc2nc3c(Cl)cccc3s2)C1,x,x,x,x,-10,x
